High-throughput results (PubChem BioAssay)
Shown are actives, neighbours in structure and some others; about 10% of the full set was active somewhere.
GLS inh – glutaminase GLS (human) inhibition; AID 624170; GLS enzymatic activity, qHTS titration; Potency, µM (series often up to 45.5 µM), without a hit: top-dose activity change, negative = inhibition, actives largely listed as inhibitors; O94925; 410,000 compounds, 0.21% hits; note: % is set by controls: 0 for no effect and ±100 for the full control effect
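hKGA in 45 mM KH2PO4 pH 8.2, 0.02% Tween-20 with pin-transferred compounds; 1 mM L-glutamine (stock) plus glutamate oxidase/HRP/Amplex Red coupling added. Fluorescence read initially and after 30 min at RT.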
L3MBTL1 inh – L3MBTL1 (human) inhibition. Q9Y468. AlphaScreen L3MBTL1–H3K9me1 peptide binding. Potency, µM (series often up to 57.1 µM), without a hit: at the top dose activity, negative = inhibition, actives largely listed as inhibitors. 230,000 compounds, 0.66% hits. AID 485360; note: % is set by controls: 0 for no effect and ±100 for the full control effect; nearly all actives have a fitted effect of over 60% in size
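AlphaScreen proximity signal between nickel-chelate acceptor and streptavidin donor beads (final 10 ug/mL) reports binding of 50 nM L3MBTL1 to 75 nM biotin-H3 K9me1 peptide; complex incubated with compounds 30 min at room temperature; cefsulodin titration as control.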
BAZ2B block – BAZ2B (human) inhibition; Potency, µM (top dose mostly 114 µM), inactives show at the highest dose activity change, negative = inhibition, actives largely listed as inhibitors; 360,000 compounds, 4.4% hits; AlphaScreen BAZ2B-H3K14Ac peptide displacement; note: % is set by controls: 0 for no effect and ±100 for the full control effect; nearly all actives have a fitted effect of over 60% in size
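Inhibition is scored as reduced AlphaScreen emission. The BAZ2B/b-H3(5-23)K14Ac complex (50 nM each) in PBS pH 7.4, 0.01% Tween-20 meets compound (up to 110 uM) for 30 min at RT before bead addition.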
JMJD2A Tudor – blocks the human JMJD2A Tudor domain; O75164; AlphaScreen JMJD2A-Tudor / H3K4me3 peptide binding; Potency, µM (highest dose often 114 µM), for the others: at the top dose activity change, negative = inhibition, hits mostly inhibitors; 390,000 compounds, 4.4% hits; note: % is set by controls: 0 for no effect and ±100 for the full control effect; nearly all actives have a fitted effect of over 50% in size
G9a block – inhibitors of human histone lysine methyltransferase G9a; G9a H3K9 monomethylation, AlphaScreen, 2 h; 350,000 compounds, 8.8% hits; Potency, µM (top dose mostly 102 µM), inactives show top-dose activity, negative = inhibition, actives largely listed as inhibitors; note: % is set by controls: 0 for no effect and ±100 for the full control effect; nearly all actives have a fitted effect of over 75% in size
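G9a (20 nM) preincubated 15 min RT with compounds, then 500 nM biotinylated H3K9 peptide and 20 uM SAM added; 2 h RT reaction. Monomethyl-H3K9 product detected by AlphaScreen with anti-H3K9me1 antibody, streptavidin donor and anti-rabbit IgG acceptor beads.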
HP1b binding inh – HP1-beta chromodomain-methylated histone interaction inhibition; AID 540317; P83916; Potency, µM (titrated, usually from 114 µM), without a hit: at the highest dose activity change, negative = inhibition, most hits filed as inhibitors; 390,000 compounds, 0.56% hits; AlphaScreen HP1-beta / biotin-H3K9me3 peptide binding; note: nearly all actives have a fitted effect of over 70% in size
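AlphaScreen: HP1-beta (50 nM) preformed 30 min with biotin-H3(1-18)K9me3 peptide (50 nM) in PBS pH 7.4, 0.01% Tween-20. Compound added for 30 min at RT, then streptavidin donor/nickel chelate acceptor beads (10 ug/mL) for 30 min.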
The depositor's hits bear a star; u = inconclusive; x = no result shown; [ ] = dose if it differs, or a comment. Calls come from the whole dose curve; as a rule, active = well fitted curve in the direction sought with a large enough effect; inconclusive = small, poorly fitted or top-dose-only effect, or another doubt; inactive = no such curve, though single readings can be large; an effect the other way counts as inactive or inconclusive. Potency is the fitted concentration of half-maximal effect.

SMILES | GLS inh | L3MBTL1 inh | BAZ2B block | JMJD2A Tudor | G9a block | HP1b binding inh
Cc1ccc(Cl)cc1NC(=O)Cn1c(=O)c(CNc2ccccc2)cc2cc3c(cc21)OCCO3 | -14% | x | -22% | -29% | 7.9µM* | 6%
O=C(COc1ccc(Cl)cc1)Nc1ccc(C(=O)OCc2cc(=O)n3ccsc3n2)cc1 | -9% | x | -5% | -22% | u | -1%
O=C(Nc1ccncc1)c1ccc2ncsc2c1 | 1% | -3% | 4% | -1% | 32%[2.33 µM] | 39%
COc1ccc(NC(C)=O)cc1NC(C)C(=O)Nc1ccc(F)cc1 (stereo not given) | 7% | x | -7% | -10% | -17%[12.7 µM] | 38%
Cc1ccc(C(=O)c2c(N)c(C(=O)Nc3ccccc3Cl)c3ccccn23)cc1 | -3% | x | -1% | -6% | 3%[59 µM] | 30%
COc1ccc(NC(=O)Cn2cnc3c(oc4ccccc43)c2=O)cc1OC | 1% | x | -27% | -28% | 3%[59 µM] | 36%
CNS(=O)(=O)c1cccc(C(=O)OC2CCCCC2=O)c1 (stereo not given) | 3% | -7% | -1% | -2% | 13µM* | 14%
COc1ccc(C2C=C(c3ccc(Cl)cc3)Nc3nc(NC(C)=O)nn32)cc1 (stereo not given) | x | -9% | 32µM* | x | u | x
COc1ccc(NC(=O)c2sc3nc4c(cc3c2N)CN(C(C)C)CC4)c(OC)c1 | -1% | x | u | u | 11µM* | -8%
c1ccc(CSc2ccc(-c3ccco3)nn2)cc1 | -6% | -8% | -4% | -8% | 25µM* | 30%
Cc1ccc(NC(=O)Cn2c(-c3cncs3)nc3ccccc32)cc1Br | 1% | x | -16% | -27% | -24%[59 µM] | 61%
CCCc1cc(C(=O)NNC(=S)NC(C)c2ccccc2)cs1 (stereo not given) | -1% | x | -3% | -23% | 50µM* | 8%
CCC(c1ccccc1)C(CC)c1cc(O)c(O)c(O)c1 (stereo not given) | 11µM* | x | x | -13% | x | -9%[57 µM]
CC1CCN(C(=O)CN2C(=O)NC3(CCCc4ccccc43)C2=O)CC1 (stereo not given) | 8% | 2% | 19% | -4% | u | 32%
O=C(O)c1ccc(N/N=C/c2ccc(OC(=O)c3ccccc3Cl)cc2)cc1 | u | -14% | 89µM* | u | 2%[59 µM] | u
COc1ccc(C(=S)N2CCOCC2)cc1OC(=O)c1ccc([N+](=O)[O-])cc1[N+](=O)[O-] | -5% | x | u | -30% | 40µM* | u
Cc1ccc(CCNc2ncnc3onc(C)c23)cc1 | -6% | x | 14%[57.1 µM] | 11% | 10%[59 µM] | 41%
S=C(NCC1CCCO1)NC1CCCCC1 (stereo not given) | -1% | -18% | u | -21% | 50µM* | 11%
CCOC(=O)c1sc2nc3c(SCCC#N)cc(C(=O)c4cc(F)ccc4O)cn3c(=O)c2c1C | 23% | -6% | -23% | -26% | u | 13%
Cc1ccc(/C=C/C(=O)N2CCN(S(=O)(=O)c3ccc(C)c(C)c3)CC2)o1 | 14% | -18% | u | 45µM* | 2.8µM* | u
CN(/N=C/c1ccc(-c2ccc([N+](=O)[O-])cc2)o1)c1ccccc1 | 1% | -12% | -36% | 25µM* | -5% | u
O=C(O)c1cccc2c1C(=O)c1ccccc1C2=O | 5% | 41% | x | -7% | u | 51%
C=CCN1C(=O)c2ccc(C(=O)OCC(=O)Nc3ccc(S(N)(=O)=O)cc3)cc2C1=O | -2% | -3% | 8% | -25% | 50µM* | -16%
COc1ccc2[nH]c3c(=O)n(Cc4ccc(C(=O)NCC5CCCO5)cc4)c(=S)[nH]c3c2c1 (stereo not given) | u | -2% | u | 10µM* | 1.3µM* | 16%
COC(=O)C1CSC(C(=O)OC)N1C(=O)Nc1c(C)cccc1C (stereo not given) | 13% | 3% | 10% | -20% | 16%[59 µM] | 9%
O=C1c2cc(Br)ccc2N(Cc2ccc(Br)cc2)S(=O)(=O)C1c1cc(Cl)c(Cl)cc1[N+](=O)[O-] (stereo not given) | 0% | u | x | 35µM* | x | u
